# Compound activity: PubChem BioAssay, several laboratories
# Bead autofluor: compound fluorescence in toxin protease inhibitor counterscreen | compound autofluorescence counterscreen, microsphere flow cytometry; stronger effect = higher value | fluorescence intensity (test concentration not listed) | 3.1% of 360,000 active | AID 624483; in the data active = fluorescence intensity above about 16000; inconclusive = no clear call, values can overlap the other calls
# TcdB GH inh: TcdB glycohydrolase inhibition; P18177; TcdB glycohydrolase enzymatic assay, plate reader; inhibition, % at 9.99 µM; 0.24% of 350,000 active; AID 652162; in the data active = inhibition above about 10%
# Anthrax LF inh2: anthrax lethal factor protease inhibition; P15917; multiplex microsphere protease cleavage assay, LF; inhibition, % at 10 µM; 0.12% of 360,000 active; note: plate controls were buffer without enzyme for full effect and enzyme alone for no effect
# BoNT F protease: inhibitors of Botulinum neurotoxin F light chain protease. Multiplex microsphere protease cleavage assay, flow cytometry. inhibition, % at 10 µM. 0.22% of 360,000 active. AID 588497; in the data active = inhibition above about 35%, passing the limit was not always enough; inconclusive = no clear call, values can overlap the other calls; note: plate controls were buffer without enzyme for full effect and enzyme alone for no effect
# BoNT-A LC inh2: inhibitors of Botulinum neurotoxin A light chain protease | 0.17% of 360,000 active | inhibition, % at 10 µM | multiplex microsphere protease substrate cleavage, flow cytometry | AID 588499; note: plate controls were buffer without enzyme for full effect and enzyme alone for no effect
# Starred values were filed as active, the others as inactive; u = inconclusive; x = no result given. Only a selection was taken, and hits are over-represented in it overall. Cut-off read from the data, not from the text of the source, unless noted: active = inhibition above about 30%; inconclusive = no clear call, values can overlap the other calls; inactive = below that.
SMILES,Bead autofluor,TcdB GH inh,Anthrax LF inh2,BoNT F protease,BoNT-A LC inh2
COc1ccccc1-c1cc(C(=O)NCCc2ccccc2)no1,3860,x,-2,-28,-2
O=C(CSc1n[nH]c(-c2cccs2)n1)NCc1ccc2c(c1)OCO2,22840*,x,-5,0,1
O=C(NCc1cccc(F)c1)c1cccc2c1C(=O)c1ccc(N3CCCC3)cc1S2(=O)=O,4444,0,12,17,10
CCOC(=O)c1ccc(NC(=O)N2CCN(C3CCCCC3)CC2)cc1,16368*,x,-3,-3,-1
C=CCn1c(CNC(=O)c2cccs2)nnc1SCC(=O)c1ccc(Br)cc1,23917*,x,0,-1,-1
COc1ccc(S(=O)(=O)NCCC(=O)NCc2ccc(F)cc2)cc1,19366*,x,0,12,10
COC(=O)C[C@@H]1C[C@@H]2c3cc(NC(=O)Nc4ccc(OC)cc4)ccc3O[C@@H]2[C@@H](CO)O1,x,-2,x,x,x
C=CCn1c(Cc2cccs2)nnc1SCC(=O)c1ccc2ccccc2c1,23327*,x,-1,0,u
Cc1cc2n(n1)C(c1ccc3c(c1)OCO3)Nc1c(C)cccc1-2 (stereo unspecified),u,x,u,-2,2
CO[C@H]1CN(C)C(=O)c2cc(NS(C)(=O)=O)ccc2OC[C@@H](C)N(CC2CCOCC2)C[C@H]1C,x,0,x,x,x
O=C(Nc1ccccc1NC(=O)c1ccco1)c1ccco1,22408*,x,-2,1,0
O=C(C[C@H]1CC[C@H](NS(=O)(=O)c2ccc(F)cc2)[C@@H](CO)O1)NC1CCCCC1,x,0,x,x,x
CCOC(=O)c1oc2ccccc2c1NC(=O)c1cccc(OC)c1,22777*,x,-1,-1,1
COc1ccc(/C=C/C(=O)OC(C)CN2CCOCC2)cc1 (stereo unspecified),17262*,x,0,-5,-2
COc1ccc(CN2CCOCC2)cc1Br,23516*,1,0,-1,u
CCN1[C@@H]2Cn3c(ccc(C4=CCCC4)c3=O)[C@H]1[C@@H](C(=O)NC1CCCC1)[C@@H]2CO,x,-1,x,x,x
O=C(CSc1nnc(CNc2ccc(Cl)cc2)o1)Nc1nc2ccccc2s1,25121*,x,-2,-7,u
COc1ccc(C#Cc2ccc([C@H]3[C@@H](CO)N4C(=O)CN(C(=O)c5ccc(F)cc5)C[C@H]34)cc2)cc1,x,1,x,x,x
O=C(C(=O)N1CCCCCC1)c1c[nH]c2ccccc12,3124,-2,-16,u,-1
C[C@@H]1CN([C@@H](C)CO)C(=O)c2cccc(NS(=O)(=O)c3ccc(Cl)cc3)c2O[C@@H]1CN(C)C(=O)NC1CCCCC1,x,-1,x,x,x
CC1Oc2ccccc2N(CC(=O)c2cccc(Cl)c2)C1=O (stereo unspecified),19669*,0,-12,13,12
Cc1nnc(NC(=O)C2CCCCC2)s1,22880*,x,-3,-4,u
O=C(c1ccc(-c2ccccc2)cc1)N1CCN(c2ccccc2)CC1,4181,0,0,u,-1
CCOC(=O)Oc1ccc2c(=O)c(Oc3cccc(C)c3)coc2c1,7981,1,-3,-3,0
CN(C)C(=O)C[C@@H]1CC[C@@H](NS(=O)(=O)c2ccccc2)[C@@H](CO)O1,x,-3,x,x,x
SMILES,Bead autofluor,TcdB GH inh,Anthrax LF inh2,BoNT F protease,BoNT-A LC inh2
Cc1ccc(-n2[nH]c(=O)c3cccnc32)cc1,16502*,x,-5,-3,-2
C/C(=N\OCC(=O)Nc1nc2ccccc2s1)c1ccccc1,7851,10*,0,-6,0
COc1cc(SC)ccc1C(=O)NCc1ccc(C)cc1,19956*,x,-2,3,2
COc1cccc(C(=O)Nc2ccc3c(c2)C(=O)N(C)[C@@H]2CC[C@H](CC(=O)NCc4ccccc4F)O[C@H]2CO3)c1,x,2,x,x,x
CCN(c1ccccc1)S(=O)(=O)c1ccc(OC)c(OC)c1,11560,0,-1,-6,0
COc1ccccc1-c1nnc2sc(COc3ccc(Cl)cc3Cl)nn12,6462,x,-2,-16,0
COc1ccccc1CNC(=O)C[C@H]1C[C@@H]2c3cc(NC(=O)c4cccnc4)ccc3O[C@@H]2[C@H](CO)O1,x,1,x,x,x
Cc1ccc2[nH]c3c(c2c1)CN(C(=O)CN1CC(C)OC(C)C1)CC3 (stereo unspecified),17955*,x,-1,u,-23
Cn1c(=O)cc(OCCCC(=O)Nc2ccccn2)c2ccccc21,22529*,x,-2,0,1
O=C(CSCC(=O)N1CCCCC1)OCC(=O)c1c[nH]c2ccccc12,16086,0,47*,18,33*
COc1ccc(NC(=O)c2oc3ccccc3c2NC(=O)c2ccc3c(c2)OCO3)cc1,22577*,x,-3,-2,2
CSc1ccccc1NC(=O)c1ccco1,22329*,x,0,0,0
